# Bioassay records (PubChem BioAssay)
# MLLE-PAM2 inh: blocks PAM2 peptide binding to the PABP1 MLLE domain; 360,000 tested, 0.36% active; inhibition, % at 20 µM; P11940; GST-MLLE / FITC-PAM2 fluorescence polarization; AID 588489; in the data active means inhibition above about 35%, passing the limit was not always enough
# PHOSPHO1 block: blocks human PHOSPHO1 phosphatase activity | inhibition, % at 13.3 µM | Q8TCT1 | AID 1565 | recombinant PHOSPHO1, absorbance phosphatase assay | 290,000 tested, 1.1% active; in the data active means inhibition above about 60%
# AI-2 QS modul: modulators of Vibrio harveyi AI-2 quorum sensing system; Vibrio harveyi JMH597 AI-2 luminescence/OD600 ratio, 9 h; stronger effect = lower value; strain lacks LuxN and CqsS sensors; 0 = neutral-control median; activity change, % at 7.5 µM; 300,000 tested, 0.4% active; in the data active means activity change below about -75%, passing the limit was not always enough;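 further: luminescence divided by OD600 gain over 9 h not by final OD600 alone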
# PABP FP inh: blocks human PABP binding to poly(A) RNA. P11940. fluorescence polarization. calls only at 35 µM. 290,000 tested, 1% active;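 further: calls also rest on retests at 20 µM and on dose response follow-up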
# ABCB6 inh 2: blocks the human ABCB6 transporter; Q9NP58; K562-ABCB6 porphyrin accumulation, flow cytometry, 1 h; stronger effect = lower value; fluorescence ratio to DMSO, % at 10 µM; 360,000 tested, 0.19% active; AID 602162;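 active means fluorescence ratio to DMSO below 75%, the collection mean minus 3 SD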;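 further: signal is porphyrin accumulated inside mitochondria; lower ratio means ABCB6 inhibition with less porphyrin fluorescence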
# Target sequence (Q9NP58 whole entry, looked up): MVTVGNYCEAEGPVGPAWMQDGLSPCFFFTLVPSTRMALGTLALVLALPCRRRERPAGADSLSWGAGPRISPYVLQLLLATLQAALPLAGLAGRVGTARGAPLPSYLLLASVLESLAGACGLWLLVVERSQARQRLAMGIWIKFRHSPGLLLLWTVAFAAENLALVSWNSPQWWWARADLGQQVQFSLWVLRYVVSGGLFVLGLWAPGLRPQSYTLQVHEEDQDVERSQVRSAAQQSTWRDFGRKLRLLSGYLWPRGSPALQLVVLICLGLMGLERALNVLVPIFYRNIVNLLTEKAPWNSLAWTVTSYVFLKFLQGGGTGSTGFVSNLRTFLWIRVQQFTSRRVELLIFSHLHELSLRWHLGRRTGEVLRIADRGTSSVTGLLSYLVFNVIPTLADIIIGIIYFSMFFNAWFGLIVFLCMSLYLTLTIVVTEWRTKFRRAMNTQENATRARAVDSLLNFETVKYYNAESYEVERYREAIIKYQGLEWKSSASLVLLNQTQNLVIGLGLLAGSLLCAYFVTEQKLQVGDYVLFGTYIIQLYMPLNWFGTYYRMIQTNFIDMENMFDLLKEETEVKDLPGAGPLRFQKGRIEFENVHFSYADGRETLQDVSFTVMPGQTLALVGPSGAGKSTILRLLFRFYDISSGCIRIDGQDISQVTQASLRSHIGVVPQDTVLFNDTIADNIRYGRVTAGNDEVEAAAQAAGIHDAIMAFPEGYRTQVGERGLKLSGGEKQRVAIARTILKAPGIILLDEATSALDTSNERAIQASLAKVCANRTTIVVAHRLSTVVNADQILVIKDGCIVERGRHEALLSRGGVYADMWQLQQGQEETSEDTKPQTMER
# eIF4H inh: inhibitors of RNA binding by human eIF4H | inhibition, % at 35 µM | 290,000 tested, 0.94% active | Q15056 | eIF4H fluorescence polarization binding assay | AID 2012;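 further: calls also rest on retests at 20 µM and on dose response follow-up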
# ABCB6 blocker 1: human ABCB6 transporter inhibition | shares compounds with ABCB6 inh 2 | K562-ABCB6 porphyrin accumulation, flow cytometry, 1 h; stronger effect = lower value | ratio response (% of DMSO), % at 10 µM | 700 tested, under 10 active | AID 602430;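 active means repeat-averaged ratio response below 75% of DMSO, the collection mean minus 3 SD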;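 further: median porphyrin fluorescence at 575 nm with 488 nm excitation from mitochondria; lower ratio means less porphyrin signal so ABCB6 inhibition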
# Numbers stand for hits; i = inactive; nt = no result given. This is a sample that favours compounds with a hit; in the whole collection about 2.6% have one here. Unless noted, how the calls were made is not given here.
SMILES,MLLE-PAM2 inh,PHOSPHO1 block,AI-2 QS modul,PABP FP inh,ABCB6 inh 2,eIF4H inh,ABCB6 blocker 1
Cn1cc(Cc2ccc(C(=O)N3CCN(Cc4ccccc4)CC3)cn2)c2ccccc21,i,nt,nt,nt,i,nt,nt
CCCNC(=O)C1(C)CCCN(C(=O)COc2ccc(C(C)(C)C)cc2)C1 (centres undefined),i,nt,nt,nt,i,nt,nt
CCc1cc(C(=O)NNC(=S)NC2CCCCC2)cs1,i,i,i,i,i,i,nt
O=c1cc(CN2CCc3ccccc32)nc2sccn12,i,i,i,i,i,i,nt
CCOC(=O)CNC(=O)CCc1nnc2ccc(N3CCC(C)CC3)nn12,i,i,i,i,i,i,i
CC(=O)N=c1c(C#N)cc2c(=O)n3ccccc3nc2n1CCCOC(C)C,i,i,i,i,i,i,nt
CCOc1cc(C(=O)NCc2ccc(-c3nc4ccccc4o3)cc2)cc(OCC)c1OCC,i,i,i,i,70.0,i,i
NC(CCc1ccccc1)c1csc(Nc2nccc(C(F)(F)F)n2)n1 (centres undefined),i,nt,nt,nt,i,nt,nt
CC(=O)Nc1c2c(nn1-c1ccc(C)cc1C)CSC2,i,i,i,i,i,i,nt
O=S(=O)(NCC1CCCO1)c1cc(Cl)ccc1Br (centres undefined),i,i,i,i,24.0,i,i
CC(=O)Oc1cccc(/C=C2\Sc3ccccc3C2=O)c1,i,i,i,i,72.0,i,i
COC(=O)CCCn1cc(CN2CC(N3CCN(Cc4cccc(C)c4)CC3)CS2(=O)=O)nn1 (centres undefined),nt,nt,nt,nt,i,nt,nt
C[C@@H]1Cc2[nH][nH]c(=O)c2[C@H](C)O1,nt,nt,nt,nt,i,nt,nt
CCC(=O)N1CCCC(C)(C(=O)Nc2ccc(OC(F)F)cc2)C1 (centres undefined),i,nt,nt,nt,i,nt,nt
CC(=O)Nc1ccc(-c2noc(-c3csc([C@@H]4C[C@H](O)[C@@H](CO)O4)n3)n2)cc1,i,nt,nt,nt,i,nt,nt
CCOC(=O)[C@@H]1[C@H]2COc3cc(OC)ccc3[C@H]2N2C(=O)N(c3cccc(F)c3)C(=O)[C@@]12C,i,nt,nt,nt,73.0,nt,i
Cc1c(Cl)c(C(=O)NNC(=S)Nc2ccc(F)cc2)nn1C,i,i,i,i,i,i,nt
CC(C)(C)NC(=O)c1cccc(NC(=O)c2cccc(O)c2)c1,i,i,i,i,63.0,i,i
CN(C(=O)COC(=O)CSc1ccc([N+](=O)[O-])cc1)c1ccccc1,i,nt,nt,nt,i,nt,nt
CCOC(=O)C1CCN(C(=O)CCc2nnc3ccc(N4CCC(C)CC4)nn23)CC1,i,i,i,i,i,i,i
NC(c1csc(Nc2cnccn2)n1)c1ccccc1Cl (centres undefined),i,nt,nt,nt,i,nt,nt
C[C@H]1CN([C@@H](C)CO)C(=O)c2cc(C#Cc3ccccn3)cnc2O[C@@H]1CN(C)Cc1ccccc1,i,nt,nt,nt,i,nt,nt
Cc1cc(C)c2c(CN3CCCC3)cc(=O)oc2c1,i,nt,nt,nt,i,nt,nt
CC1CCN(c2ccc3nnc(CCC(=O)NCCCOC(C)C)n3n2)CC1,i,i,i,i,i,i,i
